Measured values from the supplement of paper PMC8728848.
This excerpt belongs to a sample that is enriched for the strongest signals.

Key:
Experiment in all cases: glycan array binding signal (z-score within array); higher = stronger binding
Conditions in all cases: glycan notation: IUPAC condensed, linker removed
[1] = molecular target: Fuc(a1-2)Gal(b1-3)GalNAc(b1-3)Gal(a1-4)Gal(b1-4)Glc
Summary of the method: (§1)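 From the Consortium for Functional Glycomics database, 3228 arrays were curated, keeping only those whose protein sequence was available. Binding is given as a within-array Z-score averaged across arrays sharing a protein sequence and across linkers. Negative Z-scores can be read as non-binding.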

[2] = molecular target: Fuc(a1-2)Gal(b1-3)GlcNAc(b1-3)Gal(b1-4)Glc
Summary of the method: as §1

Fuc(a1-2)Gal(b1-4)GlcNAc = molecular target: Fuc(a1-2)Gal(b1-4)GlcNAc
Summary of the method: as §1

[3] = molecular target: Fuc(a1-2)Gal(b1-4)GlcNAc(b1-6)GalNAc
Summary of the method: as §1

[4] = molecular target: Fuc(a1-2)Gal(b1-4)[Fuc(a1-3)]GlcNAc(b1-2)Man(a1-3)[Fuc(a1-2)Gal(b1-4)[Fuc(a1-3)]GlcNAc(b1-2)Man(a1-6)]Man(b1-4)GlcNAc(b1-4)GlcNAc
Summary of the method: as §1

[5] = molecular target: Fuc(a1-2)Gal6S(b1-3)GlcNAc6S
Summary of the method: as §1

[6] = molecular target: Fuc(a1-2)[GalNAc(a1-3)]Gal(b1-3)GlcNAc
Summary of the method: as §1

[7] = molecular target: Fuc(a1-2)[GalNAc(a1-3)]Gal(b1-3)GlcNAc(b1-6)GalNAc
Summary of the method: as §1

[8] = molecular target: Fuc(a1-2)[GalNAc(a1-3)]Gal(b1-4)[Fuc(a1-3)]GlcNAc(b1-3)GalNAc
Summary of the method: as §1

Gal(a1-3)Gal(b1-3)GlcNAc = molecular target: Gal(a1-3)Gal(b1-3)GlcNAc
Summary of the method: as §1

[9] = molecular target: Gal(b1-3)[GlcNAc(b1-6)]GalNAc
Summary of the method: as §1

[10] = molecular target: Gal(b1-4)GlcNAc(a1-6)Gal(b1-4)GlcNAc
Summary of the method: as §1

[11] = molecular target: Gal(b1-4)GlcNAc(b1-2)Man(a1-3)[Man(a1-6)]Man(b1-4)GlcNAc(b1-4)GlcNAc
Summary of the method: as §1

[12] = molecular target: Gal(b1-4)GlcNAc(b1-2)[Gal(b1-4)GlcNAc(b1-6)]Man(a1-6)[GlcNAc(b1-4)][Gal(b1-4)GlcNAc(b1-2)Man(a1-3)]Man(b1-4)GlcNAc(b1-4)GlcNAc
Summary of the method: as §1

[13] = molecular target: Gal(b1-4)GlcNAc(b1-3)Gal(b1-3)GalNAc
Summary of the method: as §1

[14] = molecular target: Gal(b1-4)GlcNAc(b1-3)Gal(b1-4)GlcNAc(b1-3)Gal(b1-4)GlcNAc(b1-3)Gal(b1-4)GlcNAc(b1-3)Gal(b1-4)GlcNAc(b1-2)Man(a1-3)[Gal(b1-4)GlcNAc(b1-3)Gal(b1-4)GlcNAc(b1-3)Gal(b1-4)GlcNAc(b1-3)Gal(b1-4)GlcNAc(b1-3)Gal(b1-4)GlcNAc(b1-2)Man(a1-6)]Man(b1-4)GlcNAc(b1-4)GlcNAc
Summary of the method: as §1

[15] = molecular target: Gal(b1-4)GlcNAc(b1-3)Gal(b1-4)[Fuc(a1-3)GlcNAc(b1-6)]Gal(b1-4)Glc
Summary of the method: as §1

[16] = molecular target: Gal(b1-4)GlcNAc(b1-3)[Gal(b1-4)GlcNAc(b1-6)]GalNAc
Summary of the method: as §1

Gal(b1-4)GlcNAc6P = molecular target: Gal(b1-4)GlcNAc6P
Summary of the method: as §1

Gal6S(b1-3)GlcNAc6S = molecular target: Gal6S(b1-3)GlcNAc6S
Summary of the method: as §1

Gal6S(b1-4)GlcNAc6S = molecular target: Gal6S(b1-4)GlcNAc6S
Summary of the method: as §1

GalNAc(b1-4)Gal(b1-4)Glc = molecular target: GalNAc(b1-4)Gal(b1-4)Glc
Summary of the method: as §1

GalNAc3S(b1-4)GlcNAc3S = molecular target: GalNAc3S(b1-4)GlcNAc3S
Summary of the method: as §1

[17] = molecular target: GlcNAc(b1-3)Gal(b1-4)GlcNAc(b1-3)Gal(b1-4)GlcNAc(b1-3)Gal(b1-4)GlcNAc(b1-2)Man(a1-3)[GlcNAc(b1-3)Gal(b1-4)GlcNAc(b1-3)Gal(b1-4)GlcNAc(b1-3)Gal(b1-4)GlcNAc(b1-2)Man(a1-6)]Man(b1-4)GlcNAc(b1-4)GlcNAc
Summary of the method: as §1

[18] = molecular target: GlcNAc(b1-3)[GlcNAc(b1-6)]Gal(b1-4)GlcNAc
Summary of the method: as §1

Neu5Ac(a2-3)Gal = molecular target: Neu5Ac(a2-3)Gal
Summary of the method: as §1

[19] = molecular target: Neu5Ac(a2-3)Gal(b1-4)GlcNAc(b1-6)[Neu5Ac(a2-3)Gal(b1-3)]GalNAc
Summary of the method: as §1

[20] = molecular target: Neu5Ac(a2-3)Gal(b1-4)GlcNAc6S
Summary of the method: as §1

[21] = molecular target: Neu5Ac(a2-3)Gal6S(b1-4)GlcNAc
Summary of the method: as §1

[22] = molecular target: Neu5Ac(a2-3)[Neu5Ac(a2-6)]GalNAc
Summary of the method: as §1

B1: Siglec-7-SA-PE-180 (Homo sapiens), Q9Y286 (protein)
chain: MLLLLLLPLLWGRERVEGQKSNRKDYSLTMQSSVTVQEGMCVHVRCSFSYPVDSQTDSDPVHGYWFRAGNDISWKAPVATNNPAWAVQEETRDRFHLLGDPQTKNCTLSIRDARMSDAGRYFFRMEKGNIKWNYKYDQLSVNVTALTHRPNILIPGTLESGCFQNLTCSVPWACEQGTPPMISWMGTSVSPLHPSTTRSSVLTLIPQPQHHGTSLTCQVTLPGAGVTTNRTIQLNVSYPPQNLTVTVFQGEGTASTALGNSSSLSVLEGQSLRLVCAVDSNPPARLSWTWRSLTLYPSQPSNPLVLELQVHLGDEGEFTCRAQNSLGSQHVSLNLSLQQEYTGKMRPVSGVLLGAVGGAGATALVFLSFCVIFIVVRSCRKKSARPAADVGDIGMKDANTIRGSASQGNLTESWADDNPRHHGLAAHSSGEEREIQYAPLSFHKGEPQDLSGQEATNNEYSEIKIPK
Question: B1 was tested. Which “glycan array binding signal (z-score)” value [1] did it give?
Answer: -0.254

Question: What about the “glycan array binding signal (z-score)” value [2] of the same binder?
Answer: -0.174

Question: And the “glycan array binding signal (z-score)” value (Fuc(a1-2)Gal(b1-4)GlcNAc)?
Answer: -0.302

Question: And the “glycan array binding signal (z-score)” value [3]?
Answer: -0.066

Question: And the “glycan array binding signal (z-score)” value [4]?
Answer: -0.133

Question: And the “glycan array binding signal (z-score)” value [5]?
Answer: 2.66

Question: And the “glycan array binding signal (z-score)” value [6]?
Answer: -0.313

Question: What about the “glycan array binding signal (z-score)” value [7] of the same binder?
Answer: -0.099

Question: And the “glycan array binding signal (z-score)” value [8]?
Answer: 10.7

Question: And the “glycan array binding signal (z-score)” value (Gal(a1-3)Gal(b1-3)GlcNAc)?
Answer: -0.363

Question: And the “glycan array binding signal (z-score)” value [9]?
Answer: -0.225

Question: What about the “glycan array binding signal (z-score)” value [10] of the same binder?
Answer: -0.267

Question: What about the “glycan array binding signal (z-score)” value [11] of the same binder?
Answer: 0.048

Question: What about the “glycan array binding signal (z-score)” value [12] of the same binder?
Answer: -0.412

Question: And the “glycan array binding signal (z-score)” value [13]?
Answer: -0.464

Question: What about the “glycan array binding signal (z-score)” value [14] of the same binder?
Answer: -0.144

Question: What about the “glycan array binding signal (z-score)” value [15] of the same binder?
Answer: -0.383

Question: What about the “glycan array binding signal (z-score)” value [16] of the same binder?
Answer: -0.453

Question: What about the “glycan array binding signal (z-score)” value (Gal(b1-4)GlcNAc6P) of the same binder?
Answer: 0.085

Question: And the “glycan array binding signal (z-score)” value (Gal6S(b1-3)GlcNAc6S)?
Answer: 2.28

Question: What about the “glycan array binding signal (z-score)” value (Gal6S(b1-4)GlcNAc6S) of the same binder?
Answer: 2.43

Question: What about the “glycan array binding signal (z-score)” value (GalNAc(b1-4)Gal(b1-4)Glc) of the same binder?
Answer: 0.174

Question: And the “glycan array binding signal (z-score)” value (GalNAc3S(b1-4)GlcNAc3S)?
Answer: 2.05

Question: What about the “glycan array binding signal (z-score)” value [17] of the same binder?
Answer: 0.059

Question: What about the “glycan array binding signal (z-score)” value [18] of the same binder?
Answer: -0.346

Question: And the “glycan array binding signal (z-score)” value (Neu5Ac(a2-3)Gal)?
Answer: 2.25

Question: What about the “glycan array binding signal (z-score)” value [19] of the same binder?
Answer: -0.035

Question: What about the “glycan array binding signal (z-score)” value [20] of the same binder?
Answer: 4.5

Question: And the “glycan array binding signal (z-score)” value [21]?
Answer: 2.67

Question: What about the “glycan array binding signal (z-score)” value [22] of the same binder?
Answer: 3.03
